Shown are actives, neighbours in structure and some others; about 3.6% of the full set was active somewhere.
KAT2A inh – qHTS Assay for Inhibitors of GCN5L2; Histone acetyltransferase KAT2A (Homo sapiens), Q92830; GCN5L2 HAT assay, ThioGlo1 CoA-SH fluorescence; Potency, µM (top dose mostly 58.9 µM), hits mostly inhibitors; 390,000 tested, 0.21% active
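Preincubate 20nM GCN5L2 with compound 15 min, RT → add 50uM ThioGlo1 + 75uM H3(1-25) + 70uM acetyl-CoA → read fluorescence 0 and 20 min. Primary qHTS; fluorescent artifacts likely.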
PI5P4Ka inh – qHTS for Inhibitors of phosphatidylinositol 5-phosphate 4-kinase (PI5P4K). max response, %. AID 652105, 2013. 330,000 tested, 1.2% active. PI5P4Kalpha enzyme, ADP-Glo luminescence, 60 min; hits give low values; active = max response of -50% or lower; inconclusive = between -30% and -50%; inactive = -30% or higher; also: value at the top dose of about 77 µM
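Compounds were pin-transferred onto PI5P4Kalpha and substrate in HEPES pH 7.4 buffer with EGTA, CHAPS and 5% DMSO. ATP (5 microM final) started the reaction, which ran 60 minutes at room temperature before ADP-Glo detection.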
Rango release inh – qHTS Assay for Inhibitors of RanGTP induced Rango (Ran-regulated importin-beta cargo) - Importin beta complex dissociation | 340,000 tested, 0.071% active | Biochemical FRET Rango-importin beta, RanGTP-induced dissociation | Potency, µM (doses to about 46.1 µM); calls by dose curve; also: nearly all actives have a fitted effect of over 45% in size
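Rango FRET biosensor (snurportin-1 IBB flanked by N-terminal EYFP and C-terminal CFP10) at 0.1 uM, with 0.25 uM importin beta in PBS, 1mM DTT, 0.02% Tween-20, 0.1% BSA. 0.6 uM Ran, 2mM GTP and 0.2 uM RCC1 were then added for 45 min at room temperature. Inhibition read as loss of FRET rise.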
VDR inh – Inhibitors of the vitamin D receptor (VDR): qHTS | Vitamin D3 receptor (Homo sapiens), P11473 | VDR-SRC2-3 peptide fluorescence polarization, 2 h | Potency, µM, usual class: inhibitors | 400,000 tested, 0.93% active | AID 504847, 2011
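Compounds are added to VDR with labelled SRC2-3 coactivator peptide and held 2 h at room temperature. Inhibition of the VDR–peptide interaction is then read as a change in fluorescence polarization.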
Rango complex inh – qHTS Assay for Inhibitors of Rango (Ran-regulated importin-beta cargo) - Importin beta complex formation; AID 540263, 2011; 340,000 tested, 0.031% active; Rango CFP/YFP FRET sensor + importin beta, 45 min; Importin subunit beta-1 (Homo sapiens), Q14974; Potency, µM (highest dose often 92.2 µM); calls by dose curve; also: nearly all actives have a fitted effect of over 15% in size
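FRET biosensor Rango (snurportin 1 IBB between N-terminal EYFP and C-terminal Cerulean), 50 nM in PBS/1 mM DTT/0.02% Tween-20/0.1% BSA, preincubated 5 min RT with compound; 0.125 microM importin beta added, 45 min RT, CFP/YFP FRET ratio read.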
PLK1 PBD inh – qHTS for Inhibitors of PLK1-PDB (polo-like kinase 1 - polo-box domain): Primary Screen | Serine/threonine-protein kinase PLK1 (Homo sapiens), P53350 | Plk1 PBD binding of FITC phosphopeptide, fluorescence polarization | Potency, µM, usual class: inhibitors | 360,000 tested, 2.8% active | AID 720504, 2013; also: series mostly up to about 57 µM; nearly all actives have a fitted effect of over 65% in size
VDR confirm – qHTS for Inhibitors of the vitamin D receptor (VDR): Hit Validation in Primary Screen | shares compounds with VDR inh | VDR-coactivator inhibition assay, qHTS confirmation | Potency, µM, actives largely listed as inhibitors | 840 tested, 89% active
VDR FP – qHTS for Inhibitors of the vitamin D receptor (VDR): Hit Validation using a Fluorescein Assay. VDR-coactivator binding, fluorescein fluorescence polarization. shares compounds with VDR inh. AID 602200, 2012. 840 tested, 48% active. Potency, µM (doses to about 57.1 µM), most hits filed as inhibitors
VDR bla reporter – qHTS for Inhibitors of the vitamin D receptor (VDR): Hit Validation using a Beta-Lactamase Assay; shares compounds with VDR inh; VDR beta-lactamase reporter cells, FRET ratio; cells co-treated with VDR agonist LG190178; Potency, µM (highest dose often 46.1 µM), hits mostly inhibitors; 840 tested, 23% active; AID 602202, 2012
VDR viability – qHTS for Inhibitors of the vitamin D receptor (VDR): Hit Validation using a Cytotoxicity Assay; Potency, µM (titrated, usually from 48.3 µM), usual class: cytotoxic; cytotoxicity counter-screen, cell viability, qHTS; AID 602204, 2012; shares compounds with VDR inh; 840 tested, 18% active; also: nearly all actives have a fitted effect of over 75% in size
TbPYK inh – qHTS of Trypanosoma Brucei Inhibitors: Confirmatory Assay for Cherry-picked Compounds; shares compounds with PLK1 PBD inh; recombinant TbPYK, Kinase-Glo ATP luminescence; Potency, µM (titrated, usually from 76.9 µM), most hits filed as inhibitors; 890 tested, 67% active; also: nearly all actives have a fitted effect of over 70% in size
TbPYK ADP-Glo – qHTS of Trypanosoma Brucei Inhibitors: Orthogonal Assay for Cherry-picked Compounds; shares compounds with PLK1 PBD inh; recombinant TbPYK, ADP-Glo luminescence, 60 min; Potency, µM (highest dose often 76.9 µM), hits mostly inhibitors; 890 tested, 62% active; AID 720584, 2013; also: nearly all actives have a fitted effect of over 75% in size
A number is an active result; [ ] = another dose, or the depositor's remark. Unless noted, calls follow the shape of the dose curve; as a rule, active = well fitted curve in the direction sought with a large enough effect; inconclusive = small, poorly fitted or top-dose-only effect, or another doubt; inactive = no such curve, though single readings can be large; an effect the other way counts as inactive or inconclusive.

Results for NC(=O)c1c(N)sc2c1CCCCC2 ?
KAT2A inh: inactive; PI5P4Ka inh: inconclusive; Rango release inh: inactive; VDR inh: 79.4µM; Rango complex inh: inactive; PLK1 PBD inh: inconclusive; VDR confirm: 17.8; VDR FP: 14.1µM; VDR bla reporter: inactive; VDR viability: inactive; TbPYK inh: inconclusive; TbPYK ADP-Glo: inconclusive

Results for CCN1/C(=C\C=C2\C(=O)N(C)C(=S)N2C)Sc2ccccc21 ?
KAT2A inh: inactive; PI5P4Ka inh: inactive; Rango release inh: inactive; VDR inh: inactive; Rango complex inh: inactive; PLK1 PBD inh: inactive

What do the screens show for `O=C1ON=C(c2ccccc2)/C1=C/c1ccc(-c2ccccc2[N+](=O)[O-])o1`?
KAT2A inh: 20µM; PI5P4Ka inh: -77.5; Rango release inh: inactive; VDR inh: 35.5µM; Rango complex inh: inactive; PLK1 PBD inh: 0.947µM; VDR confirm: 7.52; VDR FP: inconclusive; VDR bla reporter: 16.4µM; VDR viability: 23.1µM; TbPYK inh: 31.6µM; TbPYK ADP-Glo: inconclusive

How did CCCCn1c(/C=C/c2ccco2)nc2ccccc21 do in these assays?
KAT2A inh: inactive; PI5P4Ka inh: inactive; Rango release inh: inconclusive; VDR inh: inactive; Rango complex inh: inconclusive; PLK1 PBD inh: inactive

How did CC(C)(C)c1cc(C(c2cccnc2)N2CCN(CCO)CC2)cc(C(C)(C)C)c1O (stereo not drawn) do in these assays?
KAT2A inh: inactive; Rango release inh: inactive; VDR inh: 25.1µM; Rango complex inh: inactive; PLK1 PBD inh: 1.89µM; VDR confirm: 3.77; VDR FP: 3.98µM; VDR bla reporter: 16.4µM; VDR viability: inconclusive; TbPYK inh: 0.316µM; TbPYK ADP-Glo: 2.82µM

Results for Nc1ccc2c(c1)C(=O)C(=O)c1ccccc1-2 ?
KAT2A inh: inactive[0.501 µM]; PI5P4Ka inh: inactive; Rango release inh: inactive; VDR inh: 20µM; Rango complex inh: inactive; PLK1 PBD inh: 1.5µM; VDR confirm: 6.7; VDR FP: inconclusive; VDR bla reporter: 4.11µM; VDR viability: 2.91µM; TbPYK inh: 14.1µM; TbPYK ADP-Glo: inconclusive

What do the screens show for `CCOC(=O)c1c(N)sc(N)c1C(=O)OCC`?
KAT2A inh: inactive; PI5P4Ka inh: inactive; Rango release inh: inactive; VDR inh: 8.91µM; Rango complex inh: inconclusive; PLK1 PBD inh: 3.36µM; VDR confirm: 4.74; VDR FP: 8.91µM; VDR bla reporter: inactive; VDR viability: inactive; TbPYK inh: 31.6µM; TbPYK ADP-Glo: 14.1µM

Results for CN(C)Cc1ccccc1-c1cc(N(C)Cc2ccco2)ncn1 ?
KAT2A inh: inactive; VDR inh: inactive

How did CC(C)(C)c1cnnn1-c1ccc(C=O)cc1 do in these assays?
KAT2A inh: inactive; Rango release inh: inactive; VDR inh: inactive; Rango complex inh: inactive; PLK1 PBD inh: inactive

What do the screens show for `O=C(/C=C1\C(=O)Nc2ccccc21)/C=C1\C(=O)Nc2ccccc21`?
KAT2A inh: inactive; PI5P4Ka inh: -83.0; Rango release inh: inactive; VDR inh: 56.2µM; Rango complex inh: inconclusive; PLK1 PBD inh: 8.44µM; VDR confirm: 11.9; VDR FP: inconclusive; VDR bla reporter: inconclusive; VDR viability: inconclusive; TbPYK inh: 17.8µM; TbPYK ADP-Glo: 17.8µM

What do the screens show for `COc1ccc2[nH]c3c4c(ccc3c2c1)C(=O)C=CC4=O`?
KAT2A inh: inactive; PI5P4Ka inh: -65.2; Rango release inh: 4.61µM; VDR inh: inconclusive; Rango complex inh: inconclusive; PLK1 PBD inh: inconclusive; VDR confirm: 7.08; VDR FP: 5.01µM; VDR bla reporter: 6.51µM; VDR viability: inconclusive; TbPYK inh: 5.01µM; TbPYK ADP-Glo: inconclusive

Results for CN1C(=O)c2cccc(NCCCN3C(=O)c4ccccc4C3=O)c2C1=O ?
KAT2A inh: inactive; Rango release inh: inconclusive; VDR inh: inactive; Rango complex inh: inconclusive; PLK1 PBD inh: inactive

How did O=c1cc(-c2ccccc2)n2c(SCc3c(F)cccc3Cl)nnc2[nH]1 do in these assays?
KAT2A inh: inactive; VDR inh: inactive

How did CCCN1CCC(=O)N(C(CSc2ccc(OC)cc2)CC(C)C)CC1 (stereo not drawn) do in these assays?
VDR inh: inactive

What do the screens show for `CC(/C=N/n1c(-c2cccnc2)n[nH]c1=S)=C\c1ccco1`?
KAT2A inh: inactive; PI5P4Ka inh: inconclusive; Rango release inh: inactive; VDR inh: inactive; Rango complex inh: inconclusive; PLK1 PBD inh: inconclusive

What do the screens show for `CC(NC(=O)C1CCN(S(=O)(=O)c2ccccc2)CC1)c1ccccc1` (stereo not drawn)?
KAT2A inh: inactive; PI5P4Ka inh: inactive; Rango release inh: inactive; VDR inh: inactive; Rango complex inh: inactive; PLK1 PBD inh: inactive

Screening results: PubChem BioAssay, National Center for Advancing Translational Sciences (NCATS)
